Bioassay records as filed in PubChem BioAssay.
HCV inhibitor = blocks hepatitis C virus. Potency, µM (highest dose often 41.8 µM), usual class: inhibitors. Huh7.5.1 HCVcc-Cre infection, luciferase reporter, 44 h. AID 651820. 3.4% of 340,000 active; active = well fitted inhibition curve with a large enough effect; inconclusive = small, poorly fitted or top-dose-only effect, or another doubt; inactive = no such curve, though single readings can be large or run the other way
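1,000 cells/well; 4 h culture; + compound; + HCVcc-Cre (~0.5 moi); 44 h; luciferase substrate, RT 15 min; read 15 sec.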
FMDV antiviral = blocks foot and mouth disease virus | FMDV antiviral cell-based qHTS | Potency, µM (top dose mostly 57.9 µM), most hits filed as inhibitors | 1.2% of 410,000 active; calls by dose curve; tested in HEK293T cells; note: read-out not given here; nearly all actives have a fitted effect of over 45% in size
Shiga inhibitor = blocks Shiga toxin action in Vero cells. 9.2% of 290,000 active. inhibition, % at 38.7 µM. Vero cells, Shiga toxin protein synthesis inhibition reporter; in the data active = inhibition mostly above about 28%, no sharp cut-off; inactive = mostly below about 43%
Lassa entry inh = Lassa virus entry inhibition; Lassa virus pseudotype entry inhibition, cell reporter; Potency, µM (titrated, usually from 37.9 µM), actives largely listed as inhibitors; 1.2% of 300,000 active; calls by dose curve; tested in HEK293 cells; note: nearly all actives have a fitted effect of over 50% in size
CHX counter = counter-screen hit for Shiga toxin inhibitors, cycloheximide; cell reporter, cycloheximide protein synthesis inhibition counterscreen; max response, %; 12% of 300,000 active; in the data active = max response mostly above about 13%, no sharp cut-off; inactive = mostly below about 14%; note: read at 38.3 µM for the half of the compounds with a filed dose
MARV entry inh = Marburg virus entry inhibition; AID 540276; Potency, µM (doses to about 37.8 µM), hits mostly inhibitors; Marburg virus pseudotyped entry inhibition, cell reporter; 1.8% of 300,000 active; calls by dose curve; tested in HEK293 cells
Of the large screens only hits and unclear results are named; the others gave an inactive call. In the library only some 13% were active in any assay of this set; here they are far more common.

Cc1cc(C)cc(NC(=O)Cn2c(SCc3cc(C)ccc3C)nc3ccncc32)c1	Shiga inhibitor 89.2, Lassa entry inh inconclusive, CHX counter 75.6 (no result: FMDV antiviral)
Cc1oc2c(c1C(=O)O)C(=O)c1ccccc1C2=O	none (no result: Lassa entry inh, MARV entry inh)
COc1ccc(NC(=S)NC(=O)c2ccc(Br)o2)cc1	Shiga inhibitor 96, CHX counter 67 (no result: Lassa entry inh, MARV entry inh)
Cc1nnc(SCC(=O)Nc2nc(-c3ccc(F)cc3)cs2)[nH]c1=O	CHX counter 21.4, MARV entry inh inconclusive
O=C(Cc1coc2ccc3ccccc3c12)N1CCc2ccccc21	HCV inhibitor inconclusive
COc1ccccc1C(=O)Nc1nnc(SCc2cc(=O)c3ccccc3[nH]2)s1	FMDV antiviral 22µM (no result: HCV inhibitor, Shiga inhibitor, CHX counter, MARV entry inh)
Cc1cccc(NC(=O)CCc2c(C)nn(-c3ccc(N4CCCCC4)nn3)c2C)c1	Shiga inhibitor 72.5, CHX counter 40.6 (no result: Lassa entry inh, MARV entry inh)
Cc1ccc(Cl)cc1NC(=O)CSc1nncn1-c1ccccn1	none
Nc1ccccc1SCC(=O)Nc1nccs1	Lassa entry inh inconclusive, MARV entry inh inconclusive
COc1ccc(NC(=O)c2cc3cc(C)ccc3[nH]2)cc1	none (no result: HCV inhibitor, Shiga inhibitor, CHX counter)
Cc1cc(Br)c(NC(=O)CCl)c(Br)c1	FMDV antiviral inconclusive, MARV entry inh inconclusive
Cc1ccccc1C(=O)O/N=C(\N)c1ccc([N+](=O)[O-])cc1	CHX counter 32, MARV entry inh inconclusive (no result: Shiga inhibitor)
Cc1ccc(NC(=S)NC2CCCCC2)cc1S(=O)(=O)N(C)C	HCV inhibitor inconclusive, Shiga inhibitor 124.7, Lassa entry inh inconclusive, CHX counter 31.8, MARV entry inh inconclusive
O=C(Cc1ccccc1[N+](=O)[O-])NCc1ccc(Cl)cc1	Lassa entry inh inconclusive, CHX counter 33, MARV entry inh inconclusive
Cc1nnc(C)n1/N=C/c1cccc(Oc2ccccc2)c1	none (no result: FMDV antiviral)
O=C(NC(=S)NCc1ccc(Cl)cc1)c1ccco1	Lassa entry inh inconclusive, MARV entry inh inconclusive (no result: Shiga inhibitor, CHX counter)
CC(=O)N1c2ccc(S(=O)(=O)N3CCC(C(=O)Nc4ccc(F)cc4)CC3)cc2CC1C (centres undefined)	HCV inhibitor 11µM
Cc1c(Cl)cccc1Nc1nc(NCCO)c2ccccc2n1	Shiga inhibitor 45, Lassa entry inh inconclusive, CHX counter 16, MARV entry inh 7.9µM
C=CCOc1ccc(/C=C2\SC(=Nc3cccnc3)NC2=O)cc1	Lassa entry inh 3.55µM, CHX counter 10.3, MARV entry inh inconclusive
CCOc1ccc2[nH]cc(C(=O)N3CCN(C4CCCCC4)CC3)c(=O)c2c1	none (no result: FMDV antiviral, Shiga inhibitor, CHX counter)
COc1cc(/C=C2\CCc3ccccc3C2=O)cc(OC)c1OC	HCV inhibitor inconclusive, Shiga inhibitor 31.5, Lassa entry inh inconclusive, CHX counter 17.6, MARV entry inh inconclusive
Cc1ccn2c(Nc3ccccc3C)c(-c3ccccc3)nc2c1	none (no result: HCV inhibitor, Shiga inhibitor, CHX counter)
C/C(=N\NC(=O)c1ccccc1)c1ccccc1Br	Shiga inhibitor 66.9, CHX counter 58.1, MARV entry inh inconclusive
Cc1ccc(Nc2nnc(SCC(=O)NCCN3C(=O)CSC3=O)s2)cc1	Lassa entry inh inconclusive, CHX counter 13
COc1ccccc1Nc1nnc(SCC(=O)N2CCCC2)s1	CHX counter 33
Nc1c([N+](=O)[O-])cc(-c2cnc[nH]2)cc1[N+](=O)[O-]	none (no result: Lassa entry inh, MARV entry inh)
COc1ccc(C(=O)Nc2cccc(S(=O)(=O)N3CCCC3)c2)cc1S(=O)(=O)N1CCOCC1	HCV inhibitor inconclusive (no result: Shiga inhibitor, CHX counter)
COc1cccc(OCc2cc(C(=O)N(C)CCOc3ccc(C)cc3)no2)c1	HCV inhibitor 11.2µM, Shiga inhibitor 75.4, CHX counter 68.3 (no result: Lassa entry inh, MARV entry inh)
CC(C)Cc1nc(SCc2cccnc2)c2c(=O)n(C)c(=O)n(C)c2n1	HCV inhibitor 10µM, FMDV antiviral inconclusive, Lassa entry inh inconclusive, MARV entry inh inconclusive
O=C(Nc1cccc(-c2nc3ccccc3o2)c1)c1ccc(N2C(=O)C3C4C=CC(C4)C3C2=O)cc1 (centres undefined)	HCV inhibitor inconclusive, FMDV antiviral 32µM, Lassa entry inh inconclusive, MARV entry inh inconclusive
OC(COCc1ccc(Cl)cc1)CN1CCCCC1 (centres undefined)	none (no result: Lassa entry inh, MARV entry inh)
O=C(O)c1ccccc1NS(=O)(=O)c1ccc2ccccc2c1	CHX counter 33
COc1cccc(-c2nnc3n(Cc4ccc(F)cc4)c(=O)c4ccccc4n23)c1	none (no result: HCV inhibitor, Shiga inhibitor, CHX counter)
CC(C)(C)OC(=O)NCCC(=O)N/N=C/c1cccc2cccnc12	Lassa entry inh inconclusive, MARV entry inh inconclusive
COc1cc(C2NC(=O)c3ccccc3O2)cc(OC)c1OC (centres undefined)	none
Cc1ccc(-n2c(-c3ccco3)nc3c(cnn3-c3ccccc3Cl)c2=O)cc1	none (no result: HCV inhibitor, Shiga inhibitor, CHX counter)
Cc1ccc(C(=O)Nc2cccnc2)cc1S(=O)(=O)N1CCCC1	CHX counter 19.5 (no result: HCV inhibitor)
Cc1ccc(N=CNc2ccc(C)cc2C)c(C)c1	none
COCCNC(=O)CCCn1c(=O)c2ccccc2n(Cc2ccccc2C#N)c1=O	none
CC1=NN(C(=O)c2ccc(Br)cc2)C(O)(C(F)(F)OC(F)(F)F)C1 (centres undefined)	FMDV antiviral inconclusive, CHX counter 16.6
Cc1ccc(S(=O)(=O)N2CCN(CC(=O)N/N=C\c3ccc(Cl)c([N+](=O)[O-])c3)CC2)cc1	HCV inhibitor 4.5µM, MARV entry inh inconclusive
COCCNC(=O)C(=O)Nc1ccc(Cl)cc1C	Shiga inhibitor 54, CHX counter 32
Cc1nonc1CN(C)C(=O)CC1C(=O)NCCN1Cc1ccccc1F (centres undefined)	none (no result: HCV inhibitor)
Cc1ccc2c(C(=O)CSc3ccccc3)c(C)[nH]c2c1	MARV entry inh inconclusive
NC(=O)CC(NC(=O)c1ccc(Br)cc1)c1ccc(NC2CCCCCC2)c([N+](=O)[O-])c1 (centres undefined)	CHX counter 12.2 (no result: Lassa entry inh, MARV entry inh)
COc1ccccc1CNC(=O)CSc1ccc(Br)cc1	MARV entry inh inconclusive
CCN1C(=O)[C@H]2[C@@H](c3ccc(OC)cc3)N[C@]3(CCCN(Cc4cccn4C)C3=O)[C@H]2C1=O	none (no result: HCV inhibitor, Shiga inhibitor, Lassa entry inh, CHX counter, MARV entry inh)
CCc1ccc(C2C(C(=O)Nc3ccccc3)=C(C)Nc3nc(SCC(=O)c4ccc(C)cc4)nn32)cc1 (centres undefined)	none (no result: HCV inhibitor, Shiga inhibitor, CHX counter, MARV entry inh)
Cc1cc(NC(=O)c2ccno2)no1	none (no result: Lassa entry inh, MARV entry inh)
NC(=O)C1CCN(C(=O)CSc2ccccn2)CC1	none
NS(=O)(=O)c1ccc(NC(=O)Nc2cccc3ccccc23)cc1	none (no result: Lassa entry inh, MARV entry inh)
CC(C)(C)OC(=O)NCc1ccc(CNC(=O)c2nc[nH]c2C(=O)N2CCc3ccccc3C2)cc1	HCV inhibitor inconclusive, FMDV antiviral 39.8µM (no result: Shiga inhibitor, Lassa entry inh, CHX counter, MARV entry inh)
Cn1c(=O)oc2cc(S(=O)(=O)N3CCCC(C(=O)N4CCc5ccccc5C4)C3)ccc21 (centres undefined)	HCV inhibitor inconclusive (no result: Lassa entry inh)
O=C(Nc1ccc2c(c1)OCO2)c1ccc([N+](=O)[O-])cc1[N+](=O)[O-]	HCV inhibitor inconclusive, Shiga inhibitor 44
Cc1cccc(OCCn2ccnc2)c1C	MARV entry inh inconclusive
CC(C)c1ccc(NC(=O)c2cc(S(=O)(=O)NCCC3=CCCCC3)ccc2F)cc1	none (no result: HCV inhibitor, Shiga inhibitor, CHX counter, MARV entry inh)
C=CCN(c1ccccc1OC)S(=O)(=O)c1cccc(C(=O)OCC(=O)c2c(N)n(C)c(=O)n(C)c2=O)c1	HCV inhibitor inconclusive, FMDV antiviral 40µM, Lassa entry inh inconclusive, MARV entry inh inconclusive (no result: Shiga inhibitor, CHX counter)
CCOC(=O)C1CCCN(C(=O)c2sc3nc(C)nc(N(CC)CC)c3c2C)C1 (centres undefined)	FMDV antiviral inconclusive, Lassa entry inh inconclusive
